# Hits are enriched below; roughly 3% of the tested compounds scored in any of these assays.
# KDM5B inhibitor = KDM5B demethylase inhibition; KDM5B demethylase, FDH-coupled NADH fluorescence (FDH is formaldehyde dehydrogenase); Potency, µM (doses to about 57.7 µM), most hits filed as inhibitors; hit rate 2.6% among 220,000; AID 1347165; further: potency means the concentration at half of the fitted maximal effect; 0% is about no effect; nearly all actives have a fitted effect of over 70% in size
# Target sequence (Q9UGL1 whole entry, looked up): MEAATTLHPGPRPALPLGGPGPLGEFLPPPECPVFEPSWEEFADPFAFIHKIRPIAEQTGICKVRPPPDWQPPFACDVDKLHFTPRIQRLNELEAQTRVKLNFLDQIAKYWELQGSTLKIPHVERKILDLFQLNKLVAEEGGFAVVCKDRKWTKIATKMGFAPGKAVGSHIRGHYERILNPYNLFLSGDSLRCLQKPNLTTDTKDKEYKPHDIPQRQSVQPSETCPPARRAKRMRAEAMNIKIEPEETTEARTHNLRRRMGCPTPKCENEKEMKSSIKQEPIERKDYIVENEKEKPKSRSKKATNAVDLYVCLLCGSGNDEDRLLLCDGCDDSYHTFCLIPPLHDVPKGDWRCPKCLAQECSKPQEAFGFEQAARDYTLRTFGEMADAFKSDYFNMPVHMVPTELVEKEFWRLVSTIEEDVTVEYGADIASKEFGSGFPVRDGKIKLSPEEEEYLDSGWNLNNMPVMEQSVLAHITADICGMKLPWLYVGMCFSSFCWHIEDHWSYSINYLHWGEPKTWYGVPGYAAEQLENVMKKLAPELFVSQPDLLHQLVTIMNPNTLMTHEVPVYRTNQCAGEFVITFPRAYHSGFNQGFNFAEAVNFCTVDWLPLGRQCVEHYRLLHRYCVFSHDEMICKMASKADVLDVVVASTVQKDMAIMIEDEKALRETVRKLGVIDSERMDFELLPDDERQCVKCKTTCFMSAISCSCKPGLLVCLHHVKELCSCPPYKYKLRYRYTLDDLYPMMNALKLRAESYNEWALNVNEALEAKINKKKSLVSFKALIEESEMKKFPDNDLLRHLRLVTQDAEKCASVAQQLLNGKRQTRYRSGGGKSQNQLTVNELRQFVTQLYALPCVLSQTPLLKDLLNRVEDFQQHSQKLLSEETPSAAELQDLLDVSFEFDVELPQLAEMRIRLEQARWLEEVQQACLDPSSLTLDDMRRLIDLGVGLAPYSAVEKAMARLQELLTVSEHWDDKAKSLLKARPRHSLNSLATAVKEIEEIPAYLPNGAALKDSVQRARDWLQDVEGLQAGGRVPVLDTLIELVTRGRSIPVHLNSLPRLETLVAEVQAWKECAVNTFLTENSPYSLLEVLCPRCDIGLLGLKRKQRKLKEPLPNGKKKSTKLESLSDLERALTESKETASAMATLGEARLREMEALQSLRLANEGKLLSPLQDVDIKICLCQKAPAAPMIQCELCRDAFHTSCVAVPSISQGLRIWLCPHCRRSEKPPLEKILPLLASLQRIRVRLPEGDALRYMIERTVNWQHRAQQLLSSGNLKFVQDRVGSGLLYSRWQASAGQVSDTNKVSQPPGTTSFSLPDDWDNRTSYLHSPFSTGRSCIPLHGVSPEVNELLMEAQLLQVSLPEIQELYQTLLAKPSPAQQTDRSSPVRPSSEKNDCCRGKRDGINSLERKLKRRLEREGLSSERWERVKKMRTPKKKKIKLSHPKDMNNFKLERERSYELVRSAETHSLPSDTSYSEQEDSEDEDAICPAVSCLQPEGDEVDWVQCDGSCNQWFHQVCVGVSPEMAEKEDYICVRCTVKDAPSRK
#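 KDM5BΔAP (200 nM final) in 50 mM HEPES pH 7.5, 0.01% Tween-20 was preincubated 10 min at RT with compound over a concentration range. Substrate mix (H3K4me3 12.5 µM, α-KG 25 µM, Fe²⁺, ascorbate, NAD⁺, FDH) was added, and NADH fluorescence change over 30 min gave dose-response curves.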
# IP6K1 inhibitor = blocks human inositol hexakisphosphate kinase 1. IP6K1 kinase, ADP-Glo luminescence, 2 h; hits give low values. activity change, % (series mostly up to about 58 µM). hit rate 0.81% among 140,000; in the data active means activity change below about -25%; further: on the % scale 0 is the no-effect control and ±100 the full control effect
#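 ADP-Glo luminescence measures ADP made by human IP6K1 during a 2 h RT reaction with ATP/IP6 (mix at 1.3 mM/130 uM); top library doses 57.5 and 19.1 uM final.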
# HEK293 viab = reduces viability of HEK-293 SNCA reporter cells; HEK-293-SNCA-luc viability, GF-AFC fluorescence, 24 h; Potency, µM (doses to about 57.1 µM), for inactives: top-dose activity change, negative = cytotoxicity, most hits filed as cytotoxic; hit rate 0.12% among 150,000;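 further: potency means the concentration at half of the fitted maximal effect; 0% = DMSO-treated cells and -100% = medium-only wells without cells; nearly all actives have a fitted effect of over 30% in size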
#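 HEK-293-SNCA-luc cells (1500/well) plated 24 h, then exposed 24 h to a dilution series; GF-AFC added 30 min at 37C, fluorescence 405/540 nm; normalised to medium-only and DMSO wells, Hill fit.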
# SNCA expr inhib = SNCA gene expression inhibition. HEK-293 SNCA-luciferase knock-in, luminescence, 24 h. Potency, µM (series often up to 57.2 µM), without a hit: at the top dose activity change, negative = inhibition, most hits filed as inhibitors. hit rate 0.17% among 140,000;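 further: potency means the concentration at half of the fitted maximal effect; plate controls were DMSO cells for no effect and cell-free wells for full effect; nearly all actives have a fitted effect of over 45% in size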
# IP6K1 conf = confirmation of human IP6K1 inhibitors. shares compounds with IP6K1 inhibitor. recombinant IP6K1 kinase, ADP-Glo luminescence, 2 h. Potency, µM (series often up to 49 µM), inactives show at the top dose activity change, negative = inhibition, usual class: inhibitors. hit rate 13% among 1,200; further: potency means the concentration at half of the fitted maximal effect; on the % scale 0 is the no-effect control and ±100 the full control effect; nearly all actives have a fitted effect of over 65% in size
# Numbers without * were called inactive; i = inactive; ? = inconclusive; . = no result given; [ ] = another dose, or the depositor's remark. Unless noted, the call rests on the fitted dose curve; in most records, active means well fitted curve in the direction sought with a large enough effect; inconclusive means small, poorly fitted or top-dose-only effect, or another doubt; inactive means no such curve, though single readings can be large; an effect the other way counts as inactive or inconclusive.
SMILES,KDM5B inhibitor,IP6K1 inhibitor,HEK293 viab,SNCA expr inhib,IP6K1 conf
c1ccc(Nc2cc3c(cn2)NCCN(Cc2ccc4[nH]ccc4c2)C3)cc1,32µM*,-30*,?,-28%[87.6 µM],-10%
O=C(Nc1ccc(N2CCOCC2)cc1)C1(CCO)CCN(Cc2ccccc2)C1 (stereo not drawn),i,11,15%,24%,.
COc1ccc(CNC(=O)c2cc3c(N4CCSCC4)nc(C)cn3n2)cc1,?,6,-5%,30%,.
Cc1ccc(SCCNC(=S)Nc2ccc(F)cc2)cc1,i,.,.,.,.
COc1ccc(-c2cn3c(n2)sc2cc(C(=O)NCCCN4CCCCCC4)ccc23)cc1,?,-62*,-26%,46%,-4%
Cc1ccc(CN(Cc2ccco2)C(=O)c2oc3c(C)c(C)ccc3c2C)cc1,?,-29*,1%,-6%,?
O=Cc1ccc(O)c(O)c1O,.,-33*,10%[23.9 µM],2%[25.6 µM],?
CSCc1ccc(C(=O)Nc2ccccc2F)o1,i,.,.,.,.
Cc1ccc(S(=O)(=O)c2[nH]c(-c3ccccc3)nc2SCC(=O)O)cc1,i,-26*,-1%,-29%,-5%
O=C(Cc1ccc(F)cc1)N1CCC2(C1)C(=O)N(CCc1ccccc1)c1ccccc12 (stereo not drawn),i,2,-12%,-16%,.
O=c1cc(CN2CCN(S(=O)(=O)c3ccccc3)CC2)c2cc(Cl)c(O)cc2o1,i,.,.,.,.
CC(Oc1ccccc1)C(=O)Nc1ccccc1C(=O)OCc1cc(=O)n2nc(C3CC3)sc2n1 (stereo not drawn),i,-27*,1%,-2%,0%
CCOC(=O)c1ccc(NC(=O)CC2C(=O)N(c3ccccc3)C(=O)N2Cc2ccc(C)cc2)cc1 (stereo not drawn),i,-40*,-18%,?,?
O=C(c1ccc(F)cc1)N1CCC2(CC1)CC(N(Cc1ccc(F)cc1)C1CC1)CCO2 (stereo not drawn),i,-11,-12%,?,.
CCC1CCCCN1CCNC(=O)CCc1cc2ccccc2[nH]c1=O (stereo not drawn),?,-4,-1%,-5%,.
CCn1nc(C)c(CCNC(=O)C2CCC(=O)N(C3CCCC3)C2)c1C (stereo not drawn),i,-25*,3%,-8%,-9%
Cc1ccc(Cl)cc1NC(=O)c1oc2c(c1C)-c1[nH]ncc1CC2,?,-40*,2%,67%,?
Cc1nnc(NC(=O)c2nc(S(=O)(=O)Cc3ccccc3)ncc2Cl)s1,?,-35*,?,?,-18%
c1ccc(Oc2cc3c(cn2)NCCN(Cc2ccsc2)C3)cc1,?,-29*,6%[87.6 µM],11%[87.6 µM],-4%
O=C(CCS(=O)(=O)c1ccccc1)N(Cc1cccnc1)c1nc2ccc(F)cc2s1,?,-26*,-6%,42%,-12%
CCS(=O)(=O)c1ncc(Cl)c(C(=O)N2CCN(c3cccc(Cl)c3)CC2)n1,i,-6,3.5µM*,2.2µM*,.
COc1ccc(-c2c(-c3cc(C(=O)O)ccn3)ncn2C)cc1,.,-35*,-20%,.,?
COCCNc1nc(NCc2cccc(Cl)c2)c2cnn(C)c2n1,?,-39*,-19%,-24%,-7%
CCC(C)c1ccc(NC(=O)COC(=O)CCC2CCCC2)cc1 (stereo not drawn),i,.,.,.,.
CNC(=O)CSc1ccccc1OC,i,.,.,.,.
SMILES,KDM5B inhibitor,IP6K1 inhibitor,HEK293 viab,SNCA expr inhib,IP6K1 conf
COC(=O)c1ccc(NC(=O)CN(C)S(=O)(=O)c2ccc(Br)s2)cc1,i,-45*,-4%,-28%,?
Cc1ccc(C)c(NC(=O)Cn2ccn3nc(-c4ccc(F)cc4)c(CO)c3c2=O)c1,18µM*,0,0%,-12%,.
Cc1c(C)n(Cc2ccc(-c3ccccc3C(=O)O)cc2)c2ccc(C(=O)N[C@@H](C)c3ccc([N+](=O)[O-])cc3)cc12,.,-27*,21%,-12%,?
Cc1cnc(C(=O)N2CCCC(CCc3cccc(F)c3)C2)cn1 (stereo not drawn),i,10,6%,2%,.
CC(C)OCCCNc1nc2c(S(=O)(=O)c3ccc(Br)cc3)nnn2c2ccccc12,?,14,1%,5%,.
O=C(Cc1cccs1)N1CCCn2cc(-c3ccccc3F)nc21,?,3,-3%,-16%,.
CCCCNc1oc(-c2ccc(COc3ccc(OC)cc3)o2)nc1C#N,?,-31*,11%,12%,-1%
COc1ccc(-c2nc3c(c(SCC(=O)Nc4cccc(O)c4)n2)Cc2c(CO)cnc(C)c2O3)cc1,?,-29*,-22%,-8%,-3%
CC(C)NC(=O)C1CCN(c2nc3ccccc3nc2C(F)(F)F)CC1,i,-35*,-3%,17%,23%
CCOc1ccccc1CN1C(=O)c2ccccc2C1C(=O)NC1CCCCCC1 (stereo not drawn),i,-41*,?,-5%,-18%
Cc1noc(C)c1CC(=O)N[C@@H]1CN(c2ccncn2)C[C@H]1CN(C)C,i,4,4%,-1%,.
O=[N+]([O-])c1cccc(Br)c1,i,.,.,.,.
COc1ccc(-c2ccc3c(c2)C(=O)N2CC[C@H](n4nnc(C(N)=O)c4C(N)=O)C[C@H]2C(=O)N3)c(OC)c1,i,-44*,-1%,20%,?
Cc1cc(Nc2nc(N[C@@H](C)c3ncc(F)cn3)ncc2Cl)n[nH]1,.,-1,?,?,1%
O=C1CC(c2ccccc2)Sc2nc(-c3ccc(F)cc3)nn21 (stereo not drawn),i[11.5 µM],-27*,10%,-2%,2%
CC1CCN(C(=O)CSc2nc(-c3ccccc3)no2)CC1,?,-26*,0%,36%,?
O=C(c1ccccc1)N1CCCN(c2ccnc3ccnn23)CC1,.,-26*,12%[87.6 µM],2%[87.6 µM],13%
CCOC(=O)c1oc2ccc(S(=O)(=O)NCC3Cn4cccc4C(=O)N3C)cc2c1C (stereo not drawn),i,0,5%,-21%,.
O=C(O)c1cc(O)c2cccc(O)c2c1O[C@@H]1O[C@H](CO)[C@@H](O)[C@H](O)[C@H]1O,.,-37*,-4%,.,?
c1ccc(CCc2nc3nccc(-c4cccnc4)n3n2)cc1,i,-8,0%,13%,.
CCCOCCNC(=O)c1c(C)noc1-c1cc(OC)cc(OC)c1,i,1,3%,-20%,.
O=C(NC(=O)c1ccc(F)cc1)Nc1ccc(-c2cc(C(F)(F)F)nn2-c2ccccc2)cc1,?,24,2%,2%,.
Cc1ccc(NC(=O)c2cc(-c3ccc[nH]3)n[nH]2)cc1,i,4,8%,43%,-20%
c1ccc(CN(Cc2ccccn2)[C@H]2C[C@H]3CCOC[C@@]3(c3ccccc3)C2)cc1,.,-5,.,.,.
CN(C)c1cc(=O)c2ccnc(N3CCN(c4ccccn4)CC3)c2o1,i,-27*,8%[87.6 µM],-7%[87.6 µM],?
Cn1c(=O)c(=O)n(C)c2cc(N3CCOCC3)c(NS(=O)(=O)c3ccc(Cl)cc3)cc21,?,-32*,1%,-21%,-4%

# Assay outcomes deposited in PubChem BioAssay by National Center for Advancing Translational Sciences (NCATS).
